Data as given in PubChem BioAssay (EPA / NIEHS).
Records with an inconclusive call do not appear. Some structures have more than one record in an assay (separate samples or runs), and their calls can disagree. Activity calls are given as the source filed them. The calls were made as follows: active = hit-call score of the fitted dose curve at least 0.9, where 1 is the maximum; inconclusive = response in the unintended direction; inactive = score below 0.9.

Tests used:
[1] = TOX21_p53_BLA_p2_viability: Viability Assessment in the Tox21 HCT-116 p53 Agonism Beta-lactamase Assay, Phase 2 (AID 2283591);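 also: compound exposure lasted 16 h at 37 °C; actives lower the ATP signal meaning cytotoxicity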
In short: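 HCT-116 p53-bla cells (4000/well) rested 5 h at 37C, then received compounds in DMSO (217-fold dilution) for 16 h at 37C, 5% CO2. After the CCF4 read, CellTiter-Glo was added; ATP luminescence was read after 30 min at room temperature.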

[2] = target: Cellular tumor antigen p53 (Homo sapiens) (UniProt P04637); test: TOX21_p53_BLA_p2_ratio: Tox21 HCT-116 p53 Agonism Beta-lactamase Assay, Ratio, Phase 2 (AID 2283592)
In short: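 Gain-of-signal p53 agonism was scored from the beta-lactamase FRET ratio (460/530 nm, 405 nm excitation) in HCT116 cells treated 16 h at 37C, 5% CO2, with DMSO serving as negative control and baseline.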

[3] = TOX21_p53_BLA_p3_viability: Viability Assessment in the Tox21 HCT-116 p53 Agonism Beta-lactamase Assay, Phase 3 (AID 2283593);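 also: cells exposed to compound for 16 h before reading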
In short: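 HCT-116 cells (4000/well) rested 5 h at 37C, then got DMSO compounds by pin tool (217-fold dilution) for 16 h at 37C, 5% CO2. After the bla read, CellTiter-Glo was added and luminescence read at 30 min, room temperature.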

[4] = target: Cellular tumor antigen p53 (Homo sapiens) (UniProt P04637); test: TOX21_p53_BLA_p3_ratio: Tox21 HCT-116 p53 Agonism Beta-lactamase Assay, Ratio, Phase 3 (AID 2283596)
In short: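 HCT116 p53-bla cells (4000/well) given compound in DMSO (217-fold dilution) after 5 h, incubated 16 h at 37C. CCF4-AM substrate 2 h at room temperature; 460/530 nm emission ratio, gain fitted against DMSO.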

[5] = TOX21_p53_BLA_p4_viability: Viability Assessment in the Tox21 HCT-116 p53 Agonism Beta-lactamase Assay, Phase 4 (AID 2283597);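 also: hits lower the luminescence signal meaning cytotoxicity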
In short: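 Following a 16 h exposure at 37C, the treated HCT116 wells were first read for the FRET ratio. They were then lysed with CellTiter-Glo, and ATP luminescence was recorded after 30 min at room temperature.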

[6] = target: Cellular tumor antigen p53 (Homo sapiens) (UniProt P04637); test: TOX21_p53_BLA_p5_ratio: Tox21 HCT-116 p53 Agonism Beta-lactamase Assay, Ratio, Phase 5 (AID 2283599)
In short: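 HCT-116 cells carrying a p53-inducible beta-lactamase reporter were seeded at 4000 cells/well and dosed after 5 h with compound in DMSO (217-fold dilution). After 16 h at 37C, CCF4-AM substrate was added for 2 h, and the 460/530 nm emission ratio was scored as gain-of-signal versus DMSO.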

[7] = TOX21_p53_BLA_p5_viability: Viability Assessment in the Tox21 HCT-116 p53 Agonism Beta-lactamase Assay, Phase 5 (AID 2283600)
In short: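 After the 460/530 nm beta-lactamase measurement, the wells received an ATP-detection luciferase reagent; signal was read 30 min later at RT. Compound treatment lasted 16 h on cells pre-incubated 5 h post-seeding.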

[8] = target: Cellular tumor antigen p53 (Homo sapiens) (UniProt P04637); test: TOX21_p53_BLA_p4_ratio: Tox21 HCT-116 p53 Agonism Beta-lactamase Assay, Ratio, Phase 4 (AID 2283601)
In short: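 HCT116 cells carrying an inducible beta-lactamase reporter were plated at 4000 cells/well, rested 5 h, then exposed to compounds in DMSO (217-fold dilution) for 16 h at 37C. CCF4-AM substrate was loaded 2 h at room temperature; 460/530 nm emission ratio scored gain-of-signal versus DMSO.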

Sequence of Cellular tumor antigen p53 (Homo sapiens) (P04637 whole entry, looked up): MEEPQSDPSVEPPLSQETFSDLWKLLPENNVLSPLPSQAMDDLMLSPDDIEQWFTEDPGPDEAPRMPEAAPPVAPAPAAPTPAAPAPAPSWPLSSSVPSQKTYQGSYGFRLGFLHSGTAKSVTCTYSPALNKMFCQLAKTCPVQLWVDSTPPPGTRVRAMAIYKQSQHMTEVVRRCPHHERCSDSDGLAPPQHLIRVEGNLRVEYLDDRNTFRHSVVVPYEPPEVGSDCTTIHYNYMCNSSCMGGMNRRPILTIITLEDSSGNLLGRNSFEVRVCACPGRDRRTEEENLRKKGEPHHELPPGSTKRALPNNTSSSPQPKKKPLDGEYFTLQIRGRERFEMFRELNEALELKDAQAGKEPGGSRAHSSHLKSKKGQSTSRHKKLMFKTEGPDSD

Oc1ccc(Cl)c(Cl)c1Cl
outcome [1]: inactive | outcome [2]: inactive | outcome [3]: inactive | outcome [4]: inactive | outcome [5]: inactive | outcome [6]: inactive | outcome [7]: inactive | outcome [8]: inactive

CN
outcome [1]: inactive | outcome [2]: inactive | outcome [3]: inactive | outcome [4]: inactive | outcome [5]: inactive | outcome [6]: inactive | outcome [7]: inactive | outcome [8]: inactive

c1ccc2c(c1)[nH]c1cnccc12
outcome [1]: inactive | outcome [2]: inactive | outcome [3]: inactive | AC50 [4]: 46.1 µM (active) | outcome [5]: inactive | outcome [6]: inactive | outcome [7]: inactive | outcome [8]: inactive

N#CC(C#N)=Cc1cc(O)c(O)c(O)c1
outcome [1]: inactive | outcome [2]: inactive | outcome [3]: inactive | outcome [4]: inactive | outcome [5]: inactive | outcome [6]: inactive | outcome [7]: inactive | outcome [8]: inactive

CN1C[C@@H](NS(=O)(=O)N(C)C)C[C@@H]2c3cccc4c3c(cn4C)C[C@H]21
outcome [1]: inactive | outcome [2]: inactive | outcome [3]: inactive | outcome [4]: inactive | outcome [5]: inactive | outcome [6]: inactive | outcome [7]: inactive | outcome [8]: inactive

Oc1cccc[c]1[Hg][Cl]
AC50 [1]: 4.03 µM (active) | AC50 [2]: 8.58 µM (active) | AC50 [3]: 9.5 µM (active) | AC50 [4]: 18.6 µM (active) | AC50 [5]: 4.24 µM (active) | AC50 [6]: 6.39 µM (active) | AC50 [7]: 3.94 µM (active) | AC50 [8]: 8.72 µM (active)

CN(C)c1ccc(N)cc1
outcome [1]: inactive | AC50 [2]: 72 µM (active) | outcome [3]: inactive | outcome [4]: inactive | outcome [5]: inactive | outcome [6]: inactive | outcome [7]: inactive | outcome [8]: inactive

OC(O)C(Cl)(Cl)Cl
outcome [1]: inactive | outcome [2]: inactive | outcome [3]: inactive | outcome [4]: inactive | outcome [5]: inactive | outcome [6]: inactive | outcome [7]: inactive | outcome [8]: inactive

O=C(N/N=C/c1ccc([N+](=O)[O-])o1)c1cc([N+](=O)[O-])cc([N+](=O)[O-])c1O
outcome [1]: inactive | outcome [2]: inactive | outcome [3]: inactive | outcome [4]: inactive | AC50 [5]: 23 µM (active) | outcome [6]: inactive | outcome [7]: inactive | outcome [8]: inactive

O=C(O)c1nn(Cc2ccc(Cl)cc2Cl)c2ccccc12
outcome [1]: inactive | outcome [2]: inactive | outcome [3]: inactive | outcome [4]: inactive | outcome [5]: inactive | outcome [6]: inactive | outcome [7]: inactive | AC50 [8]: 81.2 µM (active) | outcome [8]: inactive

CCCC(Cn1cncn1)c1ccc(Cl)cc1Cl (stereo unspecified)
outcome [1]: inactive | AC50 [2]: 75.6 µM (active) | outcome [3]: inactive | AC50 [4]: 85.7 µM (active) | outcome [5]: inactive | outcome [6]: inactive | outcome [7]: inactive | AC50 [8]: 75.2 µM (active)

C1CN(P2(N3CC3)=NP(N3CC3)(N3CC3)=NP(N3CC3)(N3CC3)=N2)CCO1 (stereo unspecified)
outcome [1]: inactive | outcome [2]: inactive | outcome [3]: inactive | AC50 [4]: 23 µM (active) | outcome [5]: inactive | outcome [6]: inactive | outcome [8]: inactive
